Measurements as given in PubChem BioAssay (NCI).
The panel holds about 83,000 compounds, 20% with a hit somewhere; the sample as a whole holds those more often.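 Note: values are percent growth. 100 is the growth of untreated cells, values between 100 and 0 indicate rising inhibition; between -100 and 0 indicates cell death.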 Values without a mark were called inactive. Active and inactive are the calls of the source. Rule for the calls: active = growth percent below 10; inactive = the rest.

What was measured:
Test in all cases: NCI-60 one-dose screen, 48 h (100 = growth as untreated, 0 = no growth, -100 = all killed)
Conditions in all cases: 10 µM unless noted
SK-MEL-2 melanoma = system: SK-MEL-2 melanoma
EKVX NSCLC = system: EKVX NSCLC
SN12C renal = system: SN12C renal
UO-31 renal = system: UO-31 renal
TK-10 renal = system: TK-10 renal
ACHN renal = system: ACHN renal
CAKI-1 renal = system: CAKI-1 renal
A498 renal = system: A498 renal
CCRF-CEM leukemia = system: CCRF-CEM leukemia
MOLT-4 leukemia = system: MOLT-4 leukemia

SMILES	growth (SK-MEL-2 melanoma)	growth (EKVX NSCLC)	growth (SN12C renal)	growth (UO-31 renal)	growth (TK-10 renal)	growth (ACHN renal)	growth (CAKI-1 renal)	growth (A498 renal)	growth (CCRF-CEM leukemia)	growth (MOLT-4 leukemia)
CCOC(=O)C1C(=O)NC(C(=O)OCC)(C(=O)OCC)C1CC (centres undefined)	110%	117%	100%	89.5%	115%	104%	99.9%	104%	109%	113%
O=C1OC(Oc2ccccc2)(c2ccccc2)c2ccccc21 (centres undefined)	104%	133%	110%	102%	109%	102%	87.4%	79.9%	103%	76%
O=Cc1ccccc1C(=O)O	109%	94%	104%	90%	93.2%	103%	96%	109%	104%	98.6%
CCOC(=O)c1sc(NC(=O)COc2ccc(/C=C3\CCc4cc(OC)ccc4C3=O)cc2)nc1C	62.3%	90.6%	86.2%	14.5%	115%	103%	76.7%	76.6%	-62.6% (active)	7.56% (active)
CC(=O)Nc1ccc(C(=O)COc2cccc(/C=C3\CCc4ccccc4C3=O)c2)cc1	51.2%	80.3%	99.5%	5.8% (active)	103%	92.1%	254%	92.7%	11.6%	38%
O=C1Nc2ccc(C(=O)O)c(O)c2C1=O	103%	97.8%	107%	91.7%	107%	104%	92.2%	102%	94.9%	110%
Cc1cc2ccccn2c1C(=O)c1ccc(C(=O)c2ccccc2)cc1	15%	91.8%	94.5%	62.5%	98.7%	93%	106%	90.5%	86.6%	78.4%
O=C(COc1ccc(/C=C2\Oc3ccc4ccccc4c3C2=O)cc1)c1ccc([N+](=O)[O-])cc1	48.6%	100%	89.7%	2.26% (active)	117%	107%	101%	103%	-17.2% (active)	20.4%
O=C(Oc1ccccc1)C(Br)C(Br)c1ccccc1 (centres undefined)	95.3%	136%	109%	93.3%	83%	78.2%	-66.7% (active)	91.3%	-28.7% (active)	7.62% (active)
O=C(Nc1nc2ccc(OC(F)(F)F)cc2s1)c1ccc(F)cc1	-22.6% (active)	15.6%	13.3%	-4.24% (active)	21.8%	7.56% (active)	6.43% (active)	16.4%	32.1%	13.8%
CC1CN(C2CCCCC2)C(=O)NC1=O (centres undefined)	100%	110%	92.1%	82%	101%	106%	103%	87.9%	106%	85%
CC1C(C)N(C(=O)CCl)c2ccccc2N1C(=O)CCl (centres undefined)	-40.9% (active)	-60% (active)	-26.6% (active)	-84.8% (active)	-87.4% (active)	-91.5% (active)	-79.7% (active)	-83.5% (active)	-34.6% (active)	-26.5% (active)
CCCCCN1C(=O)CCC1=O	103%	98.9%	101%	85.8%	106%	104%	91.8%	106%	-52.3% (active)	110%
COc1ccc(-c2ccc(O)c(C(=O)/C=C/c3cc(OC)c(OC)c(OC)c3)c2)cc1	84.4%	79.8%	94.6%	59.7%	103%	85.7%	86.5%	124%	24.2%	34.3%
COP(=O)(OC)C(c1ccccc1)(c1ccccc1)c1ccccc1	101%	101%	97.7%	113%	69%	107%	83%	93%	84.3%	46.5%
COc1ccc(Cl)cc1Nc1nc(C(F)(F)F)ccc1C(=O)N/N=C/c1c(Cl)cccc1Cl	28.3%	60.5%	63%	31.2%	67.2%	39.2%	34.9%	-21.9% (active)	13.8%	14.4%
O=C(COc1cccc(/C=C2\Oc3ccc4ccccc4c3C2=O)c1)c1ccc(Cl)cc1	57.5%	92.8%	91.2%	-7.73% (active)	115%	96.8%	83%	132%	25.3%	74%
COc1ccc(CNC(=O)c2c(C)n([O-])c3ccccc3[n+]2=O)cc1	95.8%	83.8%	101%	32.9%	120%	109%	112%	96.1%	98.4%	93.4%
O=C(NCCNC(=O)Oc1cccc2ccccc12)Oc1cccc2ccccc12	88.7%	92.9%	105%	45.4%	92.3%	85.3%	95%	89.2%	65.2%	80.6%
COC(=O)[C@H]1[C@H]2C[C@@H]3c4[nH]c5cc(OC)ccc5c4CCN3C[C@H]2C[C@@H](OC(=O)/C=C/c2cc(OC)c(OC)c(OC)c2)[C@@H]1OC	66.2%	90.4%	63.3%	69.2%	46.4%	68.5%	30.9%	81.7%	5.36% (active)	8.49% (active)
COc1ccc(NS(=O)(=O)N2CCCCC2)cc1	99.1%	115%	93%	76.4%	102%	104%	103%	80%	89.6%	99.8%
O=C(O)CCNS(=O)(=O)c1ccc(-c2ccccc2)cc1	0.624% (active)	91.6%	95%	92.8%	136%	97.9%	104%	115%	111%	118%
CC[C@@H](C)/C=C(C)/C=C/C(=O)c1c(O)c(-c2ccc(O)cc2)cn(OC2CC(=O)CCC(C)OC(=O)CC2O)c1=O (some centres undefined)	19.8%	5.02% (active)	17.5%	-15.5% (active)	43.1%	0.984% (active)	-17.1% (active)	28.7%	2.11% (active)	6.27% (active)
COC(=O)c1cc2oc(/C=N\NC(=O)c3cc4oc(C)c(C)c4[nH]3)cc2[nH]1	109%	91.6%	120%	94.7%	132%	104%	80.5%	115%	83.7%	82.1%
Cc1c2oc3c(C)ccc(C(=O)OC(C)C4NC(=O)C(C(C)C)N(C)C(=O)CN(C)C(=O)C5CCCN5C(=O)C(C(C)C)NC4=O)c3nc-2c(C(=O)OC(C)C2NC(=O)C(C(C)C)N(C)C(=O)CN(C)C(=O)C3CCCN3C(=O)C(C(C)C)NC2=O)c(N)c1=O (centres undefined)	-64.8% (active)	5.92% (active)	7.77% (active)	-8.49% (active)	-7.83% (active)	1.27% (active)	3.24% (active)	-75.4% (active)	18.4%	
COC(=O)C1=CCC(n2cnc3c(N)ncnc32)O1 (centres undefined)	94.5%	101%	103%	91.5%	104%	110%	75.1%	116%	98.8%	91.3%
COc1ccc(C(=O)COc2ccc(/C=C3\Oc4ccc5ccccc5c4C3=O)cc2)cc1	77.9%	90.9%	91.8%	-2.22% (active)	142%	156%	96%	102%	-21.9% (active)	50.4%
Nc1ccc(N=Nc2ccccc2)cc1[N+](=O)[O-]	87.2%	75.2%	84.6%	45.9%	82.8%	89.9%	66%	109%	97.7%	74.1%
